{"source": "PubChem BioAssay AID1053118", "about": "(Broad Institute, 2014)", "note": "Entries with a potency or affinity are not part of this list. Calls of active or inactive are those of the source.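 The calls were made as follows: active = fitted half-maximal concentration for ATP signal loss at most twice the top valid dose; inconclusive = flat curve between -70 and -30%, or an invalid fit; inactive = flat within ±30%, wrong direction, or potency past limit.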"}
{"assay": "viability loss in HepG2 hepatoma cells – cell-based, cherry-picks, set 5, cytotoxicity control, dose response (AID 1053118)", "conditions": "ATP luminescence, 72 h; series mostly up to 26 µM"}
{"smiles": "COCC(=O)Nc1ccc2c(c1)C(=O)N(C)[C@@H]1CC[C@@H](CC(=O)NCc3ccccc3Cl)O[C@@H]1CO2", "outcome": "inactive"}
{"smiles": "C[C@H]1CN([C@@H](C)CO)C(=O)c2cc(-c3ccccc3)cnc2O[C@@H]1CN(C)Cc1ccccc1", "outcome": "inactive"}
{"smiles": "C[C@@H]1CN([C@H](C)CO)C(=O)c2cc(NC(=O)C3CCCCC3)ccc2O[C@@H]1CN(C)Cc1ccc(-c2ccccc2)cc1", "outcome": "inactive"}
{"smiles": "Nc1c(C(=O)NCc2ccco2)nnn1Cc1ccccc1", "outcome": "inactive"}
{"smiles": "C[C@@H]1CN([C@@H](C)CO)C(=O)c2cc(-c3ccccc3)cnc2O[C@@H]1CN(C)C(=O)c1cccc(F)c1", "outcome": "inactive"}
{"smiles": "C[C@H]1CN([C@@H](C)CO)C(=O)c2cc(NC(=O)CCCN(C)C)ccc2O[C@@H]1CN(C)Cc1ccc(-c2ccccc2)cc1", "outcome": "inactive"}
{"smiles": "CCN(Cc1ccncc1)C(=O)c1ccc2c(c1)S(=O)(=O)c1ccccc1C2=O", "outcome": "inactive"}
{"smiles": "N#C[C@H]1[C@H](c2ccccc2C2=CCCCC2)[C@H](CO)N1S(=O)(=O)c1ccccc1", "outcome": "inactive"}
{"smiles": "COC(=O)C[C@@H]1CC[C@@H]2[C@H](COc3ccc(NC(=O)Cc4cccs4)cc3C(=O)N2C)O1", "outcome": "inactive"}
{"smiles": "CCOC(=O)c1nnn(-c2ccc(OC)cc2)c1N", "outcome": "inactive"}
{"smiles": "COCC(=O)Nc1ccc2c(c1)C(=O)N(C)[C@H]1CC[C@H](CC(=O)NCc3ccccc3Cl)O[C@@H]1CO2", "outcome": "inactive"}
{"smiles": "O=S(=O)(c1cccc(F)c1)N1CC[C@H]2[C@H](CO)Nc3ccc(-c4cccc(F)c4)cc3[C@H]21", "outcome": "inactive"}
{"smiles": "Nc1nc(-c2cc3c(cc2Cl)OCCO3)cs1", "outcome": "inactive"}
{"smiles": "COC(=O)c1cn(CC(=O)NCc2ccco2)c2ccccc12", "outcome": "inactive"}
{"smiles": "COC(=O)C[C@@H]1CC[C@H]2[C@H](COc3ccc(NC(=O)Cc4cccs4)cc3C(=O)N2C)O1", "outcome": "inactive"}
{"smiles": "C[C@H](CO)N1C[C@H](C)[C@H](CN(C)C(=O)c2cccc(F)c2)Oc2ncc(-c3ccccc3)cc2C1=O", "outcome": "inactive"}
{"smiles": "C[C@H](CO)N1C[C@H](C)[C@H](CN(C)Cc2ccc(-c3ccccc3)cc2)Oc2ccc(NC(=O)C3CCCCC3)cc2C1=O", "outcome": "inactive"}
{"smiles": "COc1ccc(C)cc1N(CC(=O)Nc1cccc(N(C)S(C)(=O)=O)c1)S(C)(=O)=O", "outcome": "inactive"}
{"smiles": "C[C@@H]1CN([C@H](C)CO)C(=O)c2cc(-c3ccccc3)cnc2O[C@@H]1CN(C)Cc1ccccc1", "outcome": "inactive"}
{"smiles": "C[C@@H]1CN([C@H](C)CO)C(=O)c2cccc(NC(=O)Nc3ccc(C(F)(F)F)cc3)c2O[C@H]1CN(C)C(=O)Nc1cccc2ccccc12", "outcome": "inactive"}
{"smiles": "CN(C)C(=O)c1ccc(-c2ccc3c(c2)[C@H]2[C@H](CCN2C(=O)c2ccc(F)cc2)[C@@H](CO)N3C)cc1", "outcome": "inactive"}
{"smiles": "Cc1c(NC(=O)c2ccc3nsnc3c2)cccc1[N+](=O)[O-]", "outcome": "inactive"}
{"smiles": "C[C@H](CO)N1C[C@H](C)[C@H](CN(C)C(=O)Nc2cccc3ccccc23)Oc2c(NC(=O)Nc3ccc(C(F)(F)F)cc3)cccc2C1=O", "outcome": "inactive"}
{"smiles": "CO[C@H]1CN(C)C(=O)c2cc(NC(=O)Nc3cc(Cl)cc(Cl)c3)ccc2OC[C@@H](C)NC[C@@H]1C", "outcome": "inactive"}
{"smiles": "Cc1ccc(S(=O)(=O)N2CC3(C)CN(S(=O)(=O)c4ccc(C)cc4)CC(C)(C2)C3=O)cc1", "outcome": "inactive"}
{"smiles": "C[C@H](CO)N1C[C@H](C)[C@@H](CN(C)Cc2ccc(-c3ccccc3)cc2)Oc2ccc(NC(=O)C3CCCCC3)cc2C1=O", "outcome": "inactive"}
{"smiles": "COc1cccc(CN2CCN(C(=O)c3ccc(-c4ccccc4)cc3)CC2)c1OC", "outcome": "inactive"}
{"smiles": "O=C(c1cccnc1)N1C[C@H]2[C@@H](c3ccccc31)[C@H](CO)N2CC1CCCC1", "outcome": "inactive"}
{"smiles": "C[C@H](CO)N1C[C@H](C)[C@H](CN(C)C)Oc2cc(C#C[C@@H](C)O)ccc2S1(=O)=O", "outcome": "inactive"}
{"smiles": "C[C@H]1CN([C@@H](C)CO)C(=O)c2cc(-c3ccccc3)cnc2O[C@@H]1CN(C)C(=O)c1cccc(F)c1", "outcome": "inactive"}
{"smiles": "Cc1cc(C)n2ncc(C(=O)NCc3ccc(Cl)cc3)c2n1", "outcome": "inactive"}
{"smiles": "CN1c2ccc(-c3ccccc3)cc2[C@@H]2[C@@H](CCN2C(=O)CN2CCOCC2)[C@H]1CO", "outcome": "inactive"}
{"smiles": "CC1(C)Cc2c(C#N)c(SCC(=O)c3ccccc3)nc(N3CCOCC3)c2CS1", "outcome": "inactive"}
{"smiles": "O=C(Nc1ccccc1F)N1C[C@H]2[C@@H](c3ccccc31)[C@H](CO)N2C(=O)C1CC1", "outcome": "inactive"}
{"smiles": "COC(=O)C[C@H]1CC[C@H]2[C@@H](COc3ccc(NC(=O)Cc4cccs4)cc3C(=O)N2C)O1", "outcome": "inactive"}
{"smiles": "N#Cc1ccc(-c2ccc3c(c2)[C@H]2[C@H](CCN2S(=O)(=O)c2cccc(F)c2)[C@H](CO)N3)cc1", "outcome": "inactive"}
